PubChem BioAssay (Tox21)
Inconclusive results are not listed. A call without a number means that no potency is given here. Activity calls are given as the source filed them. Calls follow the shape of the dose curve; as a rule, active = well fitted inhibition curve with a large enough effect in the repeat runs; inconclusive = weak or mixed curves, or effect the other way; inactive = no such curve, though single readings can be large or run the other way.

Test: qHTS assay to identify small molecule antagonists of the retinoic acid receptor (RAR) signaling pathway (AID 1159552; also: nearly all actives have a fitted effect of over 50% in size)
Conditions: C3RL4 RARE luciferase reporter, retinol-stimulated, 6 h; series mostly up to 92.4 µM
From the text: National Center for Advancing Translational Sciences [NCATS]
NIH Chemical Genomics Center [NCGC]
U.S. Environmental Protection Agency [EPA]
National Institutes of Environmental Health Sciences [NIEHS]
National Toxicology Program [NTP]
U.S. Food and Drug Administration [FDA]
All-trans Retinoic acid (atRA) is the potent natural metabolite of retinol and plays an important role in normal embryonic development and maintenance of cellular phenotype in adult animals. atRA is the activating ligand for the retinoic acid receptors (RARs) which form heterodimers with retinoid X receptors (RXRs) on the retinoic acid response element (RARE). Through activation of the RAR/RXRs nuclear receptors, atRA regulates the transcription of a large number of protein-coding genes and regulatory RNAs. Intracellular levels of atRA are controlled by the retinol signaling pathway (RSP) that regulates the biosynthesis and catabolism of atRA to maintain physiological levels. Chemicals that interfere with the RSP can cause abnormal intracellular levels of atRA and therefore are potential developmental toxicants. To assess compounds for the potential adverse effect on embryonic development through interfering with retinol signaling, a cell-based RARE luciferase reporter gene assay was used. C3RL4 cell line (OARSA/CFSAN/FDA, Laurel, MD) was used to screen Tox21 10K compound library for identifying inhibitors of the RSP.
Tox21 Assay Protocol Summary:
C3RL4 cells were seeded at 1,000/well in 4 uL of assay medium into white solid 1,536-well tissue culture plates (Greiner Bio-One North America Inc. Monroe, NC) using a Multidrop Combi (Thermo Scientific, Waltham, MA) dispenser. After incubation at 37 C and 5% CO2 for an overnight, 23 nL of compounds dissolved in DMSO, positive control or DMSO only were transferred by a Pintool station (Kalypsys, San Diego, CA). One ul of 1 uM (final concentration) of Retinol was added right after the compound addition by using a Flying Reagent Dispenser (FRD) (Aurora Discovery, San Diego, CA). After 6 hr incubation at 37 C and 5% CO2, 5 uL of Amplite Luciferase reagent (AAT Bioquest Inc. Sunnyvale, CA) was added to each assay plate using an FRD. Luminescence was quantified on a ViewLux plate reader (PerkinElmer, Waltham, MA) after 30 min incubation at room temperature.
Potency is read from the fitted curve at half-maximal effect.

Structure (SMILES)	activity, negative = inhibition	Potency
CCCCCCCCCCCCCCN(C)C	-4.35% [at 19 µM] (inactive)	
CCCCCCCCCCCC(=O)OCC(O)CO (stereo not given)		inactive
COc1ccc(CCN(C)CCCN2CCc3cc(OC)c(OC)cc3CC2=O)cc1OC		inactive
CC(C)(C)S		inactive
C=Cc1ccc(OC(C)=O)cc1		inactive
CC(C)COC(=O)c1ccc(O)cc1		inactive
CCN(CC)c1ccc(C(=C2C=CC(=[N+](CC)CC)C=C2)c2ccc(S(=O)(=O)O)cc2S(=O)(=O)[O-])cc1		24.3 µM (active)
CC(=O)OC(C)C[N+](C)(C)C (stereo not given)		inactive
CCCCCCCCCCCCCOC(=O)CCSCCC(=O)OCCCCCCCCCCCCC	-11.1% [at 19 µM] (inactive)	
CCN(CC)CCOc1ccccc1C(=O)CCc1ccccc1		inactive
O=C1[C@@H]2[C@H]3CC[C@H](C3)[C@@H]2C(=O)N1CCCCN1CCN(c2ncccn2)CC1		inactive
Nc1ccc(NC(=O)c2ccc(N)cc2)cc1		inactive
O=P(O)(O)Oc1ccccc1		inactive
CNc1c2c(nn1C)CCCC2		inactive
CNC1CCCN(c2c(F)cc3c(=O)c(C(=O)O)cn(C4CC4)c3c2OC)C1 (stereo not given)		inactive
CN1CCCN(C(c2ccccc2)c2ccc(Cl)cc2)CC1 (stereo not given)		23.7 µM (active)
FC(F)(F)C(F)(F)C(F)(F)C(F)(F)CCI		inactive
CCOc1ncc(F)c(=O)[nH]1		inactive
Nc1ccc(F)cc1		inactive
C[C@@H]1[C@H](O)[C@@H](C)/C=C/C=C\C=C\C=C\C=C\C=C\C=C\[C@H](O[C@@H]2O[C@H](C)[C@@H](O)[C@H](N)[C@@H]2O)C[C@@H]2O[C@](O)(C[C@@H](O)C[C@@H](O)[C@H](O)CC[C@@H](O)C[C@@H](O)CC(=O)O[C@H]1C)C[C@H](O)[C@H]2C(=O)O (stereo in doubt)		inactive

Structure (SMILES)	activity, negative = inhibition	Potency
CC1=CC[C@@]23C[C@@H]1C(C)(C)[C@@H]2CC[C@H]3C		inactive
CCOCCC(=O)OCC		inactive
CCCCCC		inactive
CSSc1ccoc1C		inactive
CCCCCCC(O)CCCCCCCCCCC(=O)OC (stereo not given)		inactive
COC(=O)c1sccc1S(N)(=O)=O		inactive
CC(C)(C)NCC(O)COc1cccc2c1C[C@H](O)[C@H](O)C2 (stereo not given in full)		inactive
C=CCOC(=O)COCCC(C)C		inactive
O=C(O)/C=C/c1ccc(O)c(O)c1		inactive
CC(C(=O)O)c1ccc(C(=O)c2cccs2)cc1 (stereo not given)		inactive
O[C@@H](CNC[C@H](O)[C@H]1CCc2cc(F)ccc2O1)[C@@H]1CCc2cc(F)ccc2O1		29.8 µM (active)
O=c1[nH]c2cc(C(F)(F)F)c(N3CCOCC3)cc2n(CP(=O)(O)O)c1=O		inactive
CC1CCc2nccnc21 (stereo not given)		inactive
CC(CN(CCN(CC(C)OCCO)CC(C)OCCO)CC(C)OCCO)OCCO (stereo not given)		inactive
Nc1ccc(N=Nc2ccc(N)cc2)cc1		inactive
Nc1cccc2c(N)cccc12		inactive
c1ccc(CNc2ncnc3c2ncn3C2CCCCO2)cc1 (stereo not given)		inactive
CC/C=C\C/C=C\C/C=C\CCCCCCCC(=O)OCC		inactive
CCN(Cc1cccc(S(=O)(=O)O)c1)c1ccc(C(=C2C=CC(=[N+](CC)Cc3cccc(S(=O)(=O)O)c3)C=C2)c2ccccc2S(=O)(=O)[O-])cc1		13.7 µM (active)
Cc1ccc2c(c1[N+](=O)[O-])C(=O)c1ccccc1C2=O		inactive
